Results: PubChem BioAssay (NCI)
This is part of a sample that, as a whole, favours compounds with a hit. Of some 83,000 tested, about 20% had one in any assay.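 Interpretation: 100, growth as untreated; towards 0, rising growth inhibition; 0, no net growth; 0 to -100, cell death. Compounds scoring below 10 were considered active.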 Unmarked numbers belong to inactive results. Active and inactive are the calls of the source.

Assays:
Assay in all cases: NCI-60 one-dose screen, 48 h (100 = growth as untreated, 0 = no growth, -100 = all killed)
Details in all cases: 10 µM unless noted
HCT-15 colon = system: HCT-15 colon
HT29 colon = system: HT29 colon
SNB-75 CNS = system: SNB-75 CNS
SNB-19 CNS = system: SNB-19 CNS
U251 CNS = system: U251 CNS
PC-3 prostate = system: PC-3 prostate
SK-MEL-5 melanoma = system: SK-MEL-5 melanoma
UACC-62 melanoma = system: UACC-62 melanoma
LOX IMVI melanoma = system: LOX IMVI melanoma
SK-MEL-28 melanoma = system: SK-MEL-28 melanoma

SMILES | growth (HCT-15 colon) | growth (HT29 colon) | growth (SNB-75 CNS) | growth (SNB-19 CNS) | growth (U251 CNS) | growth (PC-3 prostate) | growth (SK-MEL-5 melanoma) | growth (UACC-62 melanoma) | growth (LOX IMVI melanoma) | growth (SK-MEL-28 melanoma)
COc1ccc(C(=O)c2cc3c(N)c(C(=O)Nc4ccc(C)cc4)sc3nc2C)cc1 | 11.5% | 9.18% (active) | -2.41% (active) | 28.9% | 19.2% | 25.1% | 6.93% (active) | 30.6% | 39.2% | 54%
CC1=C2[C@@H](CC1)[C@]1(C)O[C@@](C(C)C)(C[C@H]1OC(=O)[C@H](C)O)[C@H]2OC(=O)/C=C/c1ccccc1 | 83.6% | 82.8% | 66.4% | 85.1% | 79% | 58.3% | 90.3% | 66% | 84.6% | 108%
Cc1ccc(-c2nc([P+](c3ccccc3)(c3ccccc3)c3ccccc3)c(S(=O)(=O)c3ccc(C)cc3)o2)cc1 | 4.17% (active) | 0% (active) | -11.3% (active) | 53.5% | 3.23% (active) | 11.2% | 48.7% | 26.1% | -31.7% (active) | 24.6%
CC1OC(n2c3ccccc3c3c4c(c5c6ccccc6[nH]c5c32)C(=O)N(CCN2CCCC2)C4=O)CC(O)C1O (stereo not given) | 10.7% | -49.9% (active) | 12.1% | 35.1% | 37.9% | 33.2% | 61.3% | 67.7% | 25.3% | 91.4%
CCCCNCCCCCNc1cc(OC)cc2cccnc12 | 88.2% | 96% | 74.1% | 95.5% | 91.8% | 77.8% | 94.3% | 83.2% | 105% | 98.8%
COc1cc2c(c(OC)c1OC)CCC(c1cccc(NC(=O)c3ccc(Br)cc3)c1)O2 (stereo not given) | 85.2% | 77.4% | 86% | 86% | 90% | 60.5% | 71.4% | 60.6% | 90.4% | 89.7%
O=C(Cn1cc(CSc2nc3ccccc3o2)nn1)Nc1ccc(F)cc1F | 107% | 128% | 103% | 101% | 120% | 101% | 98.4% | 111% | 108% | 114%
CCOC(=O)c1nn(-c2ccc(S(N)(=O)=O)cc2)c2nc(C)cc(=O)n12 | 108% | 109% | 94.8% | 98.8% | 99% | 101% | 106% | 99.6% | 96.2% | 119%
Ic1ccc(OCCCCn2ccnc2)cc1 | 74.5% | 27.5% | 64.5% | 65.2% | 67.8% | 48.6% | 79.6% | 40.6% | 80.3% | 55.9%
CC(C)=CCC[C@](C)(O)[C@H]1CC[C@]2(C)[C@@H]1CC[C@@H]1[C@@]3(C)C/C(=C/c4ccco4)C(=O)C(C)(C)[C@@H]3CC[C@]12C | 110% | 111% | 92.7% | 103% | 101% | 97.4% | 102% | 91.7% | 101% | 102%
COc1ccc(/C=N/NC(=O)c2ccc(-n3cc(-c4ccccc4)nn3)cc2)cc1OC | 97.6% | 100% | 94% | 107% | 106% | 94% | 89.2% | 76.7% | 94.5% | 88.8%
CC(C)(Sc1cc(C(C)(C)C)c(O)c(C(C)(C)C)c1)Sc1cc(C(C)(C)C)c(OC(=O)CCCC(=O)O)c(C(C)(C)C)c1 | 27.8% | 40.8% | 112% | 57.1% | 47.1% | 33.9% | 54.1% | 26.1% | 59% | 70.6%
Cc1cc(C)c2c(c1)N(C)c1ncnc(-n3cnc4cc(C)ccc43)c1CC2C (stereo not given) | 23.4% | 0.933% (active) | 29.1% | 35.7% | 14.6% | 20.9% | 8.49% (active) | 30.7% | 46.5% | 62.9%
COc1ccc(/C=C(\C#N)n2nnc3ccc(Cl)cc32)cc1 | 38.9% | 26.3% | 20.4% | 55.2% | 61.7% | 63.7% | 81.7% | 62.3% | 56.9% | 71.4%
COc1ccc(C(=O)C/C(=C\c2ccc(Cl)cc2)C(=O)NCc2ccccc2)cc1 | 47% | 82.1% | 100% | 85.5% | 70.6% | 56.4% | 93.4% | 67.3% | 77.9% | 91.2%
CCCNC(=O)Nc1ccc2cc3ccc(NC(=O)NCCC)cc3nc2c1 | 94.5% | 98.5% | 71.7% | 68.1% | 61.2% | 81.5% | 81.8% | 91.5% | 72.2% | 81.9%
O=S(=O)(NCCNc1nccc(-c2c(-c3ccc(F)c(O)c3)nc3sccn23)n1)c1ccc(O)cc1 | 33.1% | 17% | 58.9% | 56.3% | 56.8% | 22.4% | 5.55% (active) | 17.4% | 32.2% | 55.2%
COC(=O)/C=C1/SC(=Nc2ccc(C(F)(F)F)cc2)N(CCc2c[nH]c3ccc(O)cc23)C1=O | 3.12% (active) | -49.9% (active) | -3.46% (active) | -2.49% (active) | -37.7% (active) | -33.8% (active) | -61.9% (active) | -53.6% (active) | -60% (active) | -29.5% (active)
Cc1c[n+](Cc2ccc3ccccc3c2)cn1Cc1ccc2ccccc2c1 | 95.1% | -35.5% (active) | -0.361% (active) | 17.7% | 8.55% (active) | 10.3% | -71.2% (active) | -30.5% (active) | 19.5% | 4.48% (active)
COc1cc(-c2csc(NC(=O)c3ccc(N4CCOCC4)c(C(F)(F)F)c3)n2)cc(OC)c1OC | 11% | 43.2% | 57.2% | 62.6% | 47.3% | 11% | -6.45% (active) | -6.31% (active) | 23.1% | 36.6%
Clc1cccc(Nc2ncnc3ccc(-c4cnc5[nH]ccc5c4)cc23)c1 | 69.4% | 54.1% | 84.7% | 82.3% | 72.9% | 70.5% | 75.4% | 90.2% | 86.2% | 96%
N#Cc1c(-c2ccccc2)[nH]c2ncc(-c3ccccc3)n2c1=O | 93.5% | 106% | 78.8% | 105% | 93.1% | 74.6% | 87.7% | 87.8% | 86.8% | 102%

SMILES | growth (HCT-15 colon) | growth (HT29 colon) | growth (SNB-75 CNS) | growth (SNB-19 CNS) | growth (U251 CNS) | growth (PC-3 prostate) | growth (SK-MEL-5 melanoma) | growth (UACC-62 melanoma) | growth (LOX IMVI melanoma) | growth (SK-MEL-28 melanoma)
Nc1n[nH]c2cccc(C#Cc3cccc(NC(=O)c4cc(F)cc(C(F)(F)F)c4)c3)c12 | 74.4% | 48.3% | 98.6% | 104% | 93.7% | 64.1% | 71.7% | 48.1% | 37% | 66.8%
COc1cc2c(cc1OCCCN1CCN(CCCOc3cc4c(cc3OC)C(=O)N3CCC[C@H]3C=N4)CC1)C=CC(C)(C)O2 | -98% (active) | -100% (active) | -98.2% (active) | -94.6% (active) | -98.5% (active) | -75.3% (active) | -100% (active) | 1.28% (active) | -98.6% (active) | -100% (active)
O=C(N(c1ccccc1)c1ccccc1)n1cc(I)c2nc(Cl)nc(Cl)c21 | 30.6% | 29.7% | 35.1% | 46.8% | 24.2% | 32.1% | 63.9% | 37.2% | 31.1% | 88.2%
O=C(/C=C(/C=C/c1ccc2[nH]ccc2c1)OB(F)F)/C=C/c1ccc2[nH]ccc2c1 | -52.9% (active) | -55.7% (active) | 23.1% | 12.9% | -84.1% (active) | -6.64% (active) | 12.2% | -21.5% (active) | -64.3% (active) | 22%
CCO/C=N/C1=C(C#N)C(c2ccc(Cl)cc2)c2sc3c(F)cccc3c2O1 (stereo not given) | 35.7% | 89.5% | 42.6% | 51.2% | 45.7% | 67.1% | 64.9% | 35.9% | 51.8% | 73.6%
COc1ccc(C/C(C)=C(/c2ccc(OCCN(C)C)cc2)c2ccc(OC(=O)NCc3ccccc3)cc2)cc1 | 24.3% | -13.7% (active) | 77.7% | 85.6% | 45.7% | 68.4% | 63.1% | 69.3% | -12% (active) | 54.6%
C/C(Cc1ccc(Cl)cc1)=C(\c1ccc(O)cc1)c1ccc(Cl)cc1 | 85.3% | 90.9% | 94.7% | 104% | 102% | 71.8% | 100% | 84.6% | 89.9% | 95.1%
CCOC(=O)C1=C(c2ccccc2)N=C2SC=C(c3ccc(Cl)cc3)N2C1c1ccc(Cl)cc1 (stereo not given) | 77.6% | 83% | 84.7% | 82.8% | 80.9% | 41.3% | 54.7% | 66.4% | 88.3% | 95.8%
CCOC(=O)n1cc(-c2nonc2-c2cn(C(=O)OCC)c3ccc(Br)cc23)c2ccccc21 | 76.8% | 76.1% | 73.1% | 93.5% | 89.8% | 69% | 82.3% | 58.7% | 74.6% | 100%
CC/C(=C(/c1ccc(Cl)cc1)c1ccc(OCCN2CCCCC2)cc1)c1ccc(OC)cc1 | 18.5% | 11.9% | 103% | 72.4% | 40.6% | 30.9% | 36.6% | 78.8% | 53.4% | 82.7%
O=C(/C=C/c1cccc(Cl)c1)c1cccc(OCCCOc2cccc(C(=O)/C=C/c3cccc(Cl)c3)c2)c1 | 98.1% | 96.6% | 81.7% | 101% | 75.5% | 100% | 100% | 80.6% | 63.5% | 108%
O=C1C(Cl)=C(NCCCCCCNC2=C(Cl)C(=O)c3ccccc3C2=O)C(=O)c2ccccc21 | 63.3% | 98.7% | 117% | 96.3% | 89.9% | 82.2% | 53.2% | 83.5% | 36.3% | 111%
CCc1ncnc2c1ccn2C(C)c1ccc(OC)c(F)c1 (stereo not given) | 39.2% | 14% | 35.8% | 53.2% | 35.3% | 53.8% | 33% | 39.8% | 45.3% | 66.5%
CCNCCNc1cc(C2CCCCC2)c(C#N)c2nc3ccccc3n12 | 16.7% | -50% (active) | -26% (active) | 42.9% | -37.7% (active) | 40.2% | -55.1% (active) | -62% (active) | -94.8% (active) | -73.1% (active)
CC1CCN(CCOc2ccc(CNc3ccc4nc(CCC5CCCCC5)[nH]c4c3)cc2)CC1 | -22.5% (active) | 10% | 59.7% | 62.3% | -11.2% (active) | 40.3% | -99% (active) | 56.8% | -85.7% (active) | -80.2% (active)
CCCn1cc2c(=O)nc3sc(Cc4ccccc4)c(C)n3c2n1 | 106% | 98% | 97.6% | 98% | 93.2% | 98.5% | 107% | 95% | 94% | 123%
COc1ccc(C2=Nc3c(N)nc(N)nc3NC(c3cccc(Nc4ccnc5cc(C(F)(F)F)ccc45)c3)C2)cc1 (stereo not given) | 36.6% | 30.4% | 65.6% | 73.1% | 60.4% | 48.4% | 61.4% | 88.9% | 65.3% | 91.5%
N#Cc1nc(-c2ccc(F)cc2)oc1S(=O)(=O)N1CCCCC1 | -22.4% (active) | 32.3% | 92% | 96.5% | 91.2% | 92.1% | 88.7% | 94% | 1.69% (active) | 102%
O=C1/C=C/[C@@H](O)[C@@H]2C[C@@H](O)C[C@H]2/C=C/CCC[C@H](CCc2ccccc2)O1 | 11% | 3.12% (active) | 28.9% | 31.4% | 20.1% | 16.7% | -92.9% (active) | 23.7% | -59.1% (active) | -2.32% (active)
O=C(Nc1ccc(OS(=O)(=O)c2ccc(F)cc2)cc1)C1CCCCCC1 | 54.7% | 31.6% | 102% | 89.4% | 72.9% | 88.3% | 71.9% | 85.5% | 86.7% | 109%
C=C1C(=O)O[C@H]2[C@H]1CC/C(COC(=O)/C=C\C(=O)NCc1ccc(Cn3c(=O)sn(CCI)c3=O)cc1)=C\CC[C@@]1(C)O[C@@H]21 | 15.6% | 26.3% | 99.1% | 99% | 70% | 69% | 101% | 55.4% | 14% | 40.4%
